From PubChem BioAssay AID1159580 (chemical genetic matrix, 2015)
About 2,000 (36%) of roughly 5,500 compounds were called active. About 18% were inconclusive and are not listed. Cut-off read from the data, not from the text of the source: active = normalized growth mostly below about 0.91 (no sharp cut-off); inconclusive = no clear call, values can overlap the other calls; inactive = mostly above about 0.92. The list shows a part of the results.

Experiment: chemical genetic growth profiling, strain panel (AID 1159580);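 note: tested at 20 µM; growth read once vehicle control cultures reached saturation at 30 °C; 1 = growth at the plate median or of vehicle wells; lower values mean less growth of the strain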
Conditions: S. cerevisiae deletion strains, growth OD

Measured: normalized growth

CNC(=O)Oc1ccccc1OC(C)C
inactive: locus YAL013W, strain DEP1, stronger effect = lower value 1.01 | locus YAL021C, strain ccr4, stronger effect = lower value 0.987 | locus YAL026C, strain drs2, stronger effect = lower value 0.99 | locus YAL030W, strain snc1, stronger effect = lower value 0.992 | locus YBL061C, strain skt5, stronger effect = lower value 0.987 | locus YBR009C, strain hhf1, stronger effect = lower value 0.99 | locus YBR021W, strain FUR4, stronger effect = lower value 1.02 | locus YBR023C, strain chs3, stronger effect = lower value 0.985 | locus YBR171W, strain sec66, stronger effect = lower value 0.97 | locus YBR229C, strain ROT2, stronger effect = lower value 1.02 | locus YBR231C, strain swc5, stronger effect = lower value 0.984 | locus YBR279W, strain paf1, stronger effect = lower value 0.989 | locus YCL011C, strain gbp2, stronger effect = lower value 0.994 | locus YCL016C, strain dcc1, stronger effect = lower value 0.99 | locus YCL029C, strain bik1, stronger effect = lower value 0.994 | locus YCL061C, strain MRC1, stronger effect = lower value 0.994 | locus YCL069W, strain vba3, stronger effect = lower value 0.989 | locus YCR088W, strain abp1, stronger effect = lower value 0.99 | locus YDL005C, strain med2, stronger effect = lower value 0.985 | locus YDL035C, strain GPR1, stronger effect = lower value 1.03 | locus YDL040C, strain nat1, stronger effect = lower value 0.979 | locus YDL074C, strain BRE1, stronger effect = lower value 1.08 | locus YDL101C, strain DUN1, stronger effect = lower value 1.02 | locus YDL134C, strain PPH21, stronger effect = lower value 1.02 | locus YDL185W, strain tfp1, stronger effect = lower value 0.979 | locus YDL192W, strain arf1, stronger effect = lower value 0.989 | locus YDR001C, strain nth1, stronger effect = lower value 0.993 | locus YDR069C, strain doa4, stronger effect = lower value 0.983 | locus YDR101C, strain arx1, stronger effect = lower value 0.983 | locus YDR137W, strain rgp1, stronger effect = lower value 1.05 | locus YDR150W, strain NUM1, stronger effect = lower value 1.02 | locus YDR159W, strain sac3, stronger effect = lower value 0.973 | locus YDR162C, strain NBP2, stronger effect = lower value 1.01 | locus YDR195W, strain ref2 0.915 | locus YDR297W, strain sur2, stronger effect = lower value 0.998 | locus YDR318W, strain mcm21, stronger effect = lower value 0.996 | locus YDR334W, strain swr1, stronger effect = lower value 0.982 | locus YDR335W, strain msn5, stronger effect = lower value 0.998 | locus YDR388W, stronger effect = lower value 0.986 | locus YDR392W, strain spt3, stronger effect = lower value 0.978 | locus YDR502C, strain sam2, stronger effect = lower value 1 | locus YEL003W, strain gim4, stronger effect = lower value 0.993 | locus YEL037C, strain rad23, stronger effect = lower value 0.989 | locus YEL061C, strain CIN8 (second series), stronger effect = lower value 0.983 | locus YEL061C, strain CIN8, stronger effect = lower value 1.01 | locus YER015W, strain faa2, stronger effect = lower value 0.991 | locus YER016W, strain bim1, stronger effect = lower value 0.991 | locus YER110C, stronger effect = lower value 0.994 | locus YER111C, strain swi4, stronger effect = lower value 0.984 | locus YER155C, strain BEM2 (second series), stronger effect = lower value 0.97 | locus YER155C, strain BEM2, stronger effect = lower value 1.02 | locus YER167W, strain BCK2, stronger effect = lower value 1 | locus YFR010W, strain ubp6, stronger effect = lower value 0.992 | locus YGL078C, strain dbp3, stronger effect = lower value 0.966 | locus YGL086W, strain mad1, stronger effect = lower value 0.994 | locus YGL167C, strain pmr1, stronger effect = lower value 0.987 | locus YGL173C, strain kem1, stronger effect = lower value 0.987 | locus YGL227W, strain vid30, stronger effect = lower value 0.982 | locus YGL240W, strain doc1, stronger effect = lower value 0.974 | locus YGL248W, strain PDE1, stronger effect = lower value 1.02 | locus YGL253W, strain hxk2, stronger effect = lower value 0.99 | locus YGR078C, strain PAC10, stronger effect = lower value 1.03 | locus YGR135W, strain pre9, stronger effect = lower value 0.993 | locus YGR229C, strain SMI1, stronger effect = lower value 1.03 | locus YGR252W, strain gcn5, stronger effect = lower value 0.991 | locus YHR013C, strain ard1, stronger effect = lower value 0.954 | locus YHR027C, strain rpn1, stronger effect = lower value 0.996 | locus YHR030C, strain SLT2, stronger effect = lower value 1.02 | locus YHR079C, strain IRE1 (second series), stronger effect = lower value 0.988 | locus YHR094C, strain hxt1, stronger effect = lower value 0.992 | locus YHR129C, strain ARP1, stronger effect = lower value 1.03 | locus YHR142W, strain chs7, stronger effect = lower value 1 | locus YHR200W, strain rpn10, stronger effect = lower value 0.986 | locus YIL066C, strain RNR3, stronger effect = lower value 1.02 | locus YIL073C, strain SPO22, stronger effect = lower value 0.999 | locus YIL125W, strain kgd1, stronger effect = lower value 0.984 | locus YIR030C, strain dcg1, stronger effect = lower value 0.986 | locus YJL092W, strain hpr5, stronger effect = lower value 0.998 | locus YJL095W, strain BCK1 (second series), stronger effect = lower value 0.986 | locus YJL095W, strain BCK1, stronger effect = lower value 1.02 | locus YJL115W, strain asf1, stronger effect = lower value 0.972 | locus YJL129C, strain trk1, stronger effect = lower value 0.986 | locus YJL134W, strain LCB3, stronger effect = lower value 1.02 | locus YJL154C, strain vps35, stronger effect = lower value 0.993 | locus YJL164C, strain tpk1, stronger effect = lower value 0.996 | locus YJL166W, strain qcr8, stronger effect = lower value 0.994 | locus YJL168C, strain set2, stronger effect = lower value 0.989 | locus YJL187C, strain SWE1 (second series), stronger effect = lower value 1.02 | locus YJL187C, strain SWE1, stronger effect = lower value 0.995
